The results in this text go back to PubChem BioAssay (NCI).

Among the test systems are DU-145 prostate; K-562 leukemia; MALME-3M melanoma; MDA-MB-231 breast; RXF 393 renal; SF-268 CNS; SF-295 CNS; SF-539 CNS; UACC-257 melanoma; M14 melanoma.
What all share (experiment): NCI-60 one-dose screen, 48 h (100 = growth as untreated, 0 = no growth, -100 = all killed)
Common to all, as to conditions: 10 µM unless noted

The structures appear in SMILES notation. About 83,000 compounds went through this panel and 20% of them were active in at least one assay; those are over-represented in the sample as a whole.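 Note: values are percent growth. 100 is the growth of untreated cells, values between 100 and 0 indicate rising inhibition; between -100 and 0 indicates cell death.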 Unmarked numbers belong to inactive results. Activity calls are given as the source filed them. How the source made its calls: active means growth percent below 10; inactive means the rest.

Regarding `O=S(=O)(Nc1ccc(Cl)cc1Cl)c1ccc(-c2cnc(C3CC3)o2)cc1`, the growth in the test on DU-145 prostate is 8.88% (active); in the test with K-562 leukemia it was 10.9%; with MALME-3M melanoma, 37.7%; in the test with MDA-MB-231 breast it was 44.2%; in the test with RXF 393 renal it was -10.7% (active); with SF-268 CNS, 53.6%. Moreover, the growth with SF-295 CNS was 1.37% (active); with SF-539 CNS it was -13.5% (active); with UACC-257 melanoma, 55.4%; in the test with M14 melanoma, 10.8%.
Consider `CC(=O)CC(C)(C)c1ccc(Cl)cc1`, for which the growth in the test on DU-145 prostate was 108%; in the test on K-562 leukemia, 101%; with MALME-3M melanoma it was 108%; in the test with MDA-MB-231 breast it was 106%; in the test with RXF 393 renal it was 98%; with SF-268 CNS it was 95.7%. The growth in the test with SF-295 CNS was 101%; in the test on SF-539 CNS, 102%; with UACC-257 melanoma, 101%; in the test with M14 melanoma it was 96.8%.
As to `CN[C@@]12CC3(C=CC(=O)C=C3)O[C@]1(Cc1ccc(OC)cc1)N(C)C(=O)N2`, the growth in the test on DU-145 prostate was 101%; in the test with K-562 leukemia, 13.1%; in the test with MALME-3M melanoma it was 107%; with MDA-MB-231 breast it was 110%; with RXF 393 renal, 50.7%; with SF-268 CNS, 96.7%. For the same compound, the growth in the test with SF-295 CNS is 109%; with SF-539 CNS, 45.3%; in the test on UACC-257 melanoma, 78.8%; in the test with M14 melanoma, 63%.
Turning to `Brc1cccc(-c2nc(-c3ccc4c(c3)OCCO4)co2)c1`, the growth in the test on DU-145 prostate was 88.2% [25 µM]; in the test with K-562 leukemia it was 18.5% [25 µM]; with MALME-3M melanoma, 50.2% [25 µM]; in the test on MDA-MB-231 breast, 47.5% [25 µM]; in the test on RXF 393 renal, 66.2% [25 µM]; in the test on SF-268 CNS it was 73.6% [25 µM]. Further, the growth in the test on SF-295 CNS was 52.4% [25 µM]; with SF-539 CNS, 52.2% [25 µM]; with UACC-257 melanoma it was 87.3% [25 µM]; with M14 melanoma, 46% [25 µM].
For `Clc1nc(Cl)c2c3c(sc2n1)CCCC3`, the growth was -55.3% (active) in the test on DU-145 prostate; -33.2% (active) with K-562 leukemia; 45% with MALME-3M melanoma; 62.4% in the test with MDA-MB-231 breast; -19.4% (active) with RXF 393 renal; 26.1% with SF-268 CNS. For the same compound, the growth is 104% in the test on SF-295 CNS, 105% with SF-539 CNS, 81.2% with UACC-257 melanoma and 21.1% in the test on M14 melanoma.
In the case of `CN1CCN(Cc2ccc(NC(=O)c3[nH]ncc3Nc3ncnc4c3CCC4)cc2)CC1`, the growth was 5.56% (active) in the test on DU-145 prostate; 6.23% (active) in the test on K-562 leukemia; 4.81% (active) in the test on MALME-3M melanoma; -11.8% (active) in the test on MDA-MB-231 breast; -49.7% (active) in the test on RXF 393 renal; 4.07% (active) in the test on SF-268 CNS. For the same compound, the growth is 31.2% in the test with SF-295 CNS, -37.8% (active) in the test on SF-539 CNS, 37.7% with UACC-257 melanoma and 21.7% in the test on M14 melanoma.
Take `COc1ccc(S(=O)(=O)NCCCNc2nccc(-c3c(-c4cccc(N)c4)nc4sccn34)n2)cc1`: the growth in the test on DU-145 prostate is 92.1%; in the test on K-562 leukemia, 69.7%; with MALME-3M melanoma it was 103%; in the test on MDA-MB-231 breast, -61.7% (active); in the test on RXF 393 renal it was 96.1%; with SF-268 CNS, 87.6%. In addition, the growth is 102% in the test with SF-295 CNS, 101% in the test on SF-539 CNS, 113% with UACC-257 melanoma and 80.8% in the test with M14 melanoma.
Take `O=C1/C(=C\c2cn(C(=O)c3ccc(Cl)cc3)c3ccccc23)c2ccccc2N1c1c(Cl)cccc1Cl`: the growth with DU-145 prostate was 120%; with K-562 leukemia, 115%; with MALME-3M melanoma it was 106%; in the test with MDA-MB-231 breast it was 103%; in the test on RXF 393 renal, 151%; in the test on SF-268 CNS, 99.9%. The growth with SF-295 CNS is 127%; in the test on SF-539 CNS, 104%; in the test on UACC-257 melanoma, 123%; in the test with M14 melanoma, 104%.
With `COc1ccc(C/C(C)=C(\c2ccc(Cl)cc2)c2ccc(OCCN3CCCCCC3)cc2)cc1`, the growth with DU-145 prostate is 106%; in the test with K-562 leukemia it was 20.7%; with MALME-3M melanoma, 104%; in the test with MDA-MB-231 breast, 99.9%; in the test with RXF 393 renal, 93.1%; with SF-268 CNS, 88.4%. Moreover, the growth in the test with SF-295 CNS was 100%; in the test on SF-539 CNS, 90.8%; with UACC-257 melanoma it was 94.7%; in the test on M14 melanoma, 90.2%.
Consider `CN1CCN(Cc2ccc(NC(=O)c3cncc(C#Cc4cncc5nccnc45)c3)cc2C(F)(F)F)CC1`, for which the growth in the test on DU-145 prostate was 47.7%; with K-562 leukemia, 10.4%; in the test on MALME-3M melanoma, -17.7% (active); in the test with MDA-MB-231 breast it was 26.9%; with RXF 393 renal, 28.1%; in the test with SF-268 CNS it was 58.9%. The growth is 70.7% in the test with SF-295 CNS, 26.9% in the test on SF-539 CNS, 35.5% in the test with UACC-257 melanoma and 9.82% (active) in the test on M14 melanoma.
Take `CCNS(=O)(=O)c1ncnc2nc[nH]c12`: the growth in the test on DU-145 prostate was 102%; in the test with K-562 leukemia it was 109%; in the test with MALME-3M melanoma, 116%; in the test with MDA-MB-231 breast it was 119%; in the test on RXF 393 renal, 122%; in the test on SF-268 CNS, 132%. The growth in the test with SF-295 CNS is 109%; in the test with SF-539 CNS, 95.9%; in the test on UACC-257 melanoma, 126%; in the test with M14 melanoma, 119%.
Take `COc1ccc(-c2cn3c(ccc4ccccc43)n2)cc1`: the growth with DU-145 prostate was 104%; in the test on K-562 leukemia, 94.7%; in the test with MALME-3M melanoma, 106%; with MDA-MB-231 breast, 83.3%; with RXF 393 renal, 121%; in the test with SF-268 CNS, 101%. The growth with SF-295 CNS was 89.9%; with SF-539 CNS, 90.5%; in the test on UACC-257 melanoma, 118%; in the test on M14 melanoma it was 112%.
Turning to `OCCNCCNc1c2ccccc2nc2ccccc12`, the growth in the test on DU-145 prostate is 88.3%; with K-562 leukemia it was 69.8%; in the test on MALME-3M melanoma, 42.1%; in the test with MDA-MB-231 breast, 57.9%; with RXF 393 renal, 102%; with SF-268 CNS, 55.9%. The growth was 95.4% in the test on SF-295 CNS, 69.8% in the test with SF-539 CNS, 102% with UACC-257 melanoma and 90.9% with M14 melanoma.
